# Experimental data as given in the supplement of paper PMC10933113.
# Unmarked numbers belong to inactive results.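 How the source made its calls: active = curve rank above 3; inactive = curve rank 0.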
# Test system: KeratinoSens (HaCaT ARE-luciferase) cells
# Test: Nrf2/ARE luciferase activation call in qHTS KeratinoSens assay (1 = active, 0 = inactive)
row,Structure (SMILES),Nrf2/ARE luciferase activation call
1,CCn1cc[n+](C)c1.O=S(=O)([N-]S(=O)(=O)C(F)(F)F)C(F)(F)F,not active ARE inducer (skin sensitizer alert)
2,CCC[n+]1ccn(C)c1C.O=S(=O)([N-]S(=O)(=O)C(F)(F)F)C(F)(F)F,not active ARE inducer (skin sensitizer alert)
3,O=C(O)/C=C\C(=O)O.c1ccc2nc(N3CCNCC3)ccc2c1,not active ARE inducer (skin sensitizer alert)
4,CCCCCCCCCCCCCC[P+](CCCCCC)(CCCCCC)CCCCCC.O=S(=O)([N-]S(=O)(=O)C(F)(F)F)C(F)(F)F,not active ARE inducer (skin sensitizer alert)
5,CCCC[N+](C)(C)C.O=S(=O)([N-]S(=O)(=O)C(F)(F)F)C(F)(F)F,not active ARE inducer (skin sensitizer alert)
6,CCCC[N+](C)(CCCC)CCCC.O=S(=O)([N-]S(=O)(=O)C(F)(F)F)C(F)(F)F,not active ARE inducer (skin sensitizer alert)
7,O=C(O)/C=C/C(=O)O.O=C(O)/C=C/C(=O)O.c1ccc(CN2CCNCC2)cc1,not active ARE inducer (skin sensitizer alert)
8,CCn1cc[n+](C)c1C.O=S(=O)([N-]S(=O)(=O)C(F)(F)F)C(F)(F)F,not active ARE inducer (skin sensitizer alert)
9,CCC[N+]1(C)CCCCC1.O=S(=O)([N-]S(=O)(=O)C(F)(F)F)C(F)(F)F,not active ARE inducer (skin sensitizer alert)
10,C[N+](C)(C)CCO.O=S(=O)([N-]S(=O)(=O)C(F)(F)F)C(F)(F)F,not active ARE inducer (skin sensitizer alert)
11,CC(C)=CCN1CC[C@@]2(C)c3cc(O)ccc3C[C@@H]1[C@@H]2C.O=C(O)CCC(=O)O,not active ARE inducer (skin sensitizer alert)
12,CCCCCCCCCCCCOS(=O)(=O)O.OCCN(CCO)CCO,not active ARE inducer (skin sensitizer alert)
13,CCCC[P+](CC)(CCCC)CCCC.CCOP(=O)([O-])OCC,not active ARE inducer (skin sensitizer alert)
14,CCCC[N+]1(C)CCCC1.O=S(=O)([N-]S(=O)(=O)C(F)(F)F)C(F)(F)F,not active ARE inducer (skin sensitizer alert)
15,CC[S+](C)CC.O=S(=O)([N-]S(=O)(=O)C(F)(F)F)C(F)(F)F,not active ARE inducer (skin sensitizer alert)
16,CCCCCCCCCCCC(=O)O.OCCN(CCO)CCO,not active ARE inducer (skin sensitizer alert)
17,CCCCCCCCCCCCCCCCCC(=O)[O-].OCC[NH+](CCO)CCO,active ARE inducer (skin sensitizer alert)
18,CCCCCCn1cc[n+](C)c1.O=S(=O)([N-]S(=O)(=O)C(F)(F)F)C(F)(F)F,not active ARE inducer (skin sensitizer alert)

row,Structure (SMILES),Nrf2/ARE luciferase activation call
1,CCCn1cc[n+](C)c1.O=S(=O)([N-]S(=O)(=O)C(F)(F)F)C(F)(F)F,not active ARE inducer (skin sensitizer alert)
2,O=C(O)c1ccccc1O.Oc1cccc2cccnc12,not active ARE inducer (skin sensitizer alert)
3,O=C(O)c1ccccc1O.OCCN(CCO)CCO,not active ARE inducer (skin sensitizer alert)
4,O=C(O)CC(O)(CC(=O)O)C(=O)O.Oc1cccc2cccnc12,active ARE inducer (skin sensitizer alert)
5,CCCCCCn1cc[n+](C)c1.O=S(=O)([O-])C(F)(F)F,not active ARE inducer (skin sensitizer alert)
6,CCCCn1cc[n+](C)c1.O=S(=O)([N-]S(=O)(=O)C(F)(F)F)C(F)(F)F,not active ARE inducer (skin sensitizer alert)
7,CCCCn1cc[n+](C)c1C.O=S(=O)([N-]S(=O)(=O)C(F)(F)F)C(F)(F)F,not active ARE inducer (skin sensitizer alert)
8,CC[N+]1(C)CCCC1.O=S(=O)([N-]S(=O)(=O)C(F)(F)F)C(F)(F)F,not active ARE inducer (skin sensitizer alert)
9,CCC(COC(=O)c1cc(OC)c(OC)c(OC)c1)(c1ccccc1)N(C)C.O=C(O)/C=C\C(=O)O (stereo unspecified),not active ARE inducer (skin sensitizer alert)
10,CCN(C)C(=O)Oc1cccc([C@H](C)N(C)C)c1.O=C(O)[C@@H](O)[C@H](O)C(=O)O,not active ARE inducer (skin sensitizer alert)
11,CC(=O)[O][Cr]([OH])[O]C(C)=O.CC(=O)[O][Cr]([OH])[O]C(C)=O.CC(=O)[O][Cr]([O]C(C)=O)[O]C(C)=O,not active ARE inducer (skin sensitizer alert)
12,C[C@H](CN1CCOCC1)C(C(=O)N1CCCC1)(c1ccccc1)c1ccccc1.O=C(O)[C@H](O)[C@@H](O)C(=O)O,not active ARE inducer (skin sensitizer alert)
13,CCCCCCCCn1cc[n+](C)c1.O=S(=O)([N-]S(=O)(=O)C(F)(F)F)C(F)(F)F,not active ARE inducer (skin sensitizer alert)
14,CCN(CC)CCc1c[nH]c2ccccc12.CCN(CC)CCc1c[nH]c2ccccc12.O=C(O)/C=C/C(=O)O,not active ARE inducer (skin sensitizer alert)
15,CC[S+](CC)CC.O=S(=O)([N-]S(=O)(=O)C(F)(F)F)C(F)(F)F,not active ARE inducer (skin sensitizer alert)
16,CCCC[N+]1(C)CCCCC1.O=S(=O)([N-]S(=O)(=O)C(F)(F)F)C(F)(F)F,not active ARE inducer (skin sensitizer alert)
17,CCC[N+]1(C)CCCC1.O=S(=O)([N-]S(=O)(=O)C(F)(F)F)C(F)(F)F,not active ARE inducer (skin sensitizer alert)
18,C[C@H]1[C@@H]2Cc3ccc(O)cc3[C@@]1(C)CCN2C.C[C@H]1[C@@H]2Cc3ccc(O)cc3[C@@]1(C)CCN2C.O=C(O)/C=C/C(=O)O,not active ARE inducer (skin sensitizer alert)
